From PubChem BioAssay (NCATS)
Inconclusive results are not listed. Entries that show only a call come without a potency. A number with no mark means an inactive call. The source made the active and inactive calls. The call rests on the fitted dose curve; in most records, active means well fitted curve in the direction sought with a large enough effect; inconclusive means small, poorly fitted or top-dose-only effect, or another doubt; inactive means no such curve, though single readings can be large; an effect the other way counts as inactive or inconclusive.

Tests used:
[1] = molecular target: Cellular tumor antigen p53 (Homo sapiens) (UniProt P04637); assay: Primary qHTS for small molecule compounds that upregulate eGFP-tagged delta133p53alpha (in N-terminal) cells. (AID 2060322); settings: NCI-H358 eGFP-delta133p53alpha fluorescence, 24 h; activation: active compounds read high; further: nearly all actives have a fitted effect of over 75% in size; further: potency means the concentration at half of the fitted maximal effect;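 on activation: cells pre-induced with doxycycline then dosed without doxycycline; series mostly up to about 56 µM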
Procedure, shortened: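 NCI-H358 cells pre-induced 24 h with 10 ng/ml doxycycline for eGFP-delta133p53alpha, plated dox-free and exposed 24 h at 37C to titrated compounds. Fixed, Hoechst-stained; gated GFP peak intensity by laser scanning cytometry, normalized to DMSO (0%) and 57.5 uM 5-azacytidine (100%).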

[2] = molecular target: Aldehyde dehydrogenase, mitochondrial (Homo sapiens) (UniProt P05091); assay: qHTS for Inhibitors of the Aldehyde Dehydrogenase Family (ALDH2) Primary screen (AID 2061308); further: nearly all actives have a fitted effect of over 55% in size
[3] = molecular target: Retinaldehyde dehydrogenase 3 (Homo sapiens) (UniProt P47895); assay: qHTS for Inhibitors of the Aldehyde Dehydrogenase Family (ALDH1A3) Primary screen (AID 2061315)

Chain of Cellular tumor antigen p53 (Homo sapiens) (P04637 whole entry, looked up): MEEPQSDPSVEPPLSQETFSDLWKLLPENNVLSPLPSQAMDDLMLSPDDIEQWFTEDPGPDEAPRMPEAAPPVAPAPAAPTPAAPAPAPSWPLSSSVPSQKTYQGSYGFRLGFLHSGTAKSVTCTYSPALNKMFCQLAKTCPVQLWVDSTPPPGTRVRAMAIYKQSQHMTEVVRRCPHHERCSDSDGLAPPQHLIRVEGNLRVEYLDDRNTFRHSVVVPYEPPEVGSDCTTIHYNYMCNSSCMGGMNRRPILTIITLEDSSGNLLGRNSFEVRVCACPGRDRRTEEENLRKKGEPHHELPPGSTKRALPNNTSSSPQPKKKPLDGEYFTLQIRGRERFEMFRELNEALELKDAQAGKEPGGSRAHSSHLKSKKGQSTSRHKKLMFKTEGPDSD

| SMILES | activation [1] [%] | Potency [2] | Potency [3] | Potency [1] | activity change, negative = inhibition [2] | activity change, negative = inhibition [3] |
| --- | --- | --- | --- | --- | --- | --- |
| C/C(=C\C(=O)C(C)C1CCC2C3=C(CCC21C)C1(C)CCC(=O)C(C)(C)C1(O)CC3)C(C)(C)O (stereo not given) | -16.8 | inactive | inactive |  |  |  |
| C[C@H]1CC(=O)Nc2cccc(-c3cnn(C(C)(C)C)c3)c2N1 | -12.5 | inactive | inactive |  |  |  |
| C=C1C[C@]23C[C@H]1[C@@H](O)C[C@H]2[C@@]12C=C[C@H](O)[C@@](C)(C(=O)O1)[C@H]2[C@@H]3C(=O)O | -13 | inactive | inactive |  |  |  |
| CC1(C)CC[C@]2(C(=O)O[C@@H]3O[C@H](CO)[C@@H](O)[C@H](O)[C@H]3O)CC[C@]3(C)C(=CCC4[C@@]5(C)C[C@@H](O)[C@H](O)[C@](C)(C(=O)O)C5CC[C@]43C)C2C1O (stereo not given in full) | -2.68 | inactive | inactive |  |  |  |
| C=C1C(=O)OC2CC(C)C(CCC(C)=O)=CCC12 (stereo not given) |  | inactive | inactive | 16.9 µM (active) |  |  |
| CC(=O)OC1C(O)CC2(C)C(CCC3(C)C2CC=C2C4C5(CCC(CO[C@@H]6O[C@H](CO)[C@@H](O)[C@H](O)[C@H]6O)(OC5=O)C4(C)O)C(O)CC23C)C1(C)C (stereo not given in full) | -11.5 | inactive | inactive |  |  |  |
| COc1cc(COC2OC(CO)C(O)C(O)C2O)cc(OC)c1O (stereo not given) | -6.87 | inactive | inactive |  |  |  |
| C=C1C(=O)O[C@H]2[C@H]1[C@@H](OC(=O)C(C)CO)C[C@@]1(C)[C@H](O)CCC(=O)[C@H]21 (stereo not given in full) | -11.5 | inactive | inactive |  |  |  |
| C[C@]1(OC(=O)/C=C/c2ccccc2)C[C@@H](O)[C@]2(O)C=CO[C@@H](O[C@@H]3O[C@H](CO)[C@@H](O)[C@H](O)[C@H]3O)[C@@H]21 | -8.93 | inactive | inactive |  |  |  |
| CC(=O)OC1C(CO)OC(O[C@H]2[C@H](OC(=O)[C@]34CCC(C)(C)C[C@H]3C3=CCC5[C@@]6(C)CC[C@H](O[C@@H]7O[C@H](C(=O)O)[C@@H](O)[C@H](O[C@@H]8OC[C@@H](O)[C@H](O)[C@H]8O)[C@H]7O[C@@H]7O[C@H](CO)[C@H](O)[C@H](O)[C@H]7O)[C@@](C)(C=O)C6CC[C@@]5(C)[C@]3(C)C[C@H]4O)O[C@H](C)[C@H](OC3OC(C)C(OC4OCC(O)C(O)C4O)C(O)C3O)[C@@H]2O)C(O)C1O (stereo not given in full) | 4.58 |  |  |  | -12.7% [at 11.2 µM] | 4.72% [at 11.2 µM] |
| C[C@@H]1O[C@@H](O[C@H]2[C@H](O)[C@@H](O)[C@H](OC[C@H]3O[C@@H](OC(=O)[C@]45CCC(C)(C)C[C@H]4C4=CCC6[C@@]7(C)C[C@@H](O)[C@H](O)[C@@](C)(CO)C7[C@H](O)C[C@@]6(C)[C@]4(C)CC5)[C@H](O)[C@@H](O)[C@@H]3O)O[C@@H]2CO)[C@H](O)[C@H](O)[C@H]1O (stereo not given in full) | 16 | inactive | inactive |  |  |  |
| CC(C)C1=CC2C(CC[C@]2(C)O)[C@](C)(O)CC1 (stereo not given in full) | -6.25 | inactive | inactive |  |  |  |
| O=C(/C=C/c1ccc(O)cc1)OCC1=CC2OC(=O)C3=CO[C@@H](O[C@@H]4O[C@H](CO)[C@@H](O)[C@H](O)[C@H]4O)[C@H]1[C@@H]32 (stereo not given in full) | 0 | inactive | inactive |  |  |  |
| C=C1C(=O)OC2C(OC(=O)C=C(C)C)C(C)=C3C(=O)C=C(C)C3C(O)C12 (stereo not given) |  | inactive | inactive | 14.8 µM (active) |  |  |
| C/C=C/C=C/C=C/C(=O)O[C@@H]1C=C(CO)C(O)(C(=O)OC)[C@@]2(C)CCCC(C)(C)C12 (stereo not given in full) | -10.7 | inactive | inactive |  |  |  |
| COc1cc(O)cc(C)c1C(=O)O[C@H]1[C@@H](O)[C@@H](n2ccc(=O)[nH]c2=O)O[C@@H]1CO | -9.16 | inactive | inactive |  |  |  |
| COC(=O)C12CCC(C)C(C)C1C1=CCC3C4(C)CCC(OC(C)=O)C(C)(C)C4CCC3(C)C1(C)CC2 (stereo not given) | -12.2 | inactive | inactive |  |  |  |
| CCOC(=O)Cn1cccc1-c1nc(-c2ccc(OC)cc2)c(-c2ccc(OC)cc2)s1 | 27.6 | inactive | inactive |  |  |  |
| CC(=O)O[C@H]1[C@H](Oc2ccccc2COC(=O)C2(O)C=CCCC2=O)O[C@H](CO)[C@@H](O)[C@@H]1O (stereo not given in full) | -9.92 | inactive | inactive |  |  |  |
| CC1=C2C(=O)C=C(CO)[C@@H]2[C@H]2OC(=O)[C@H](C)[C@@H]2[C@@H](O)C1 | -3.57 | inactive | inactive |  |  |  |
